# Data: publication PMC4336329 (PLoS ONE, 2015)
# About 14,000 (4.5%) of roughly 310,000 compounds showed an effect of 50% or more. The effect is printed as a negative number. For the sample, strong results were picked, then their nearest neighbours and some compounds at random.
# Molecular target: human ether-à-go-go-related gene (hERG) potassium channel (human, UniProt Q12809)
# Test: primary screen, population patch clamp on CHO cells stably expressing hERG; higher = less effect of the substance
# 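Further: peak tail current of the secondary pulse compared with the same well before compound.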
# human ether-à-go-go-related gene (hERG) potassium channel, sequence (Q12809 whole entry, looked up): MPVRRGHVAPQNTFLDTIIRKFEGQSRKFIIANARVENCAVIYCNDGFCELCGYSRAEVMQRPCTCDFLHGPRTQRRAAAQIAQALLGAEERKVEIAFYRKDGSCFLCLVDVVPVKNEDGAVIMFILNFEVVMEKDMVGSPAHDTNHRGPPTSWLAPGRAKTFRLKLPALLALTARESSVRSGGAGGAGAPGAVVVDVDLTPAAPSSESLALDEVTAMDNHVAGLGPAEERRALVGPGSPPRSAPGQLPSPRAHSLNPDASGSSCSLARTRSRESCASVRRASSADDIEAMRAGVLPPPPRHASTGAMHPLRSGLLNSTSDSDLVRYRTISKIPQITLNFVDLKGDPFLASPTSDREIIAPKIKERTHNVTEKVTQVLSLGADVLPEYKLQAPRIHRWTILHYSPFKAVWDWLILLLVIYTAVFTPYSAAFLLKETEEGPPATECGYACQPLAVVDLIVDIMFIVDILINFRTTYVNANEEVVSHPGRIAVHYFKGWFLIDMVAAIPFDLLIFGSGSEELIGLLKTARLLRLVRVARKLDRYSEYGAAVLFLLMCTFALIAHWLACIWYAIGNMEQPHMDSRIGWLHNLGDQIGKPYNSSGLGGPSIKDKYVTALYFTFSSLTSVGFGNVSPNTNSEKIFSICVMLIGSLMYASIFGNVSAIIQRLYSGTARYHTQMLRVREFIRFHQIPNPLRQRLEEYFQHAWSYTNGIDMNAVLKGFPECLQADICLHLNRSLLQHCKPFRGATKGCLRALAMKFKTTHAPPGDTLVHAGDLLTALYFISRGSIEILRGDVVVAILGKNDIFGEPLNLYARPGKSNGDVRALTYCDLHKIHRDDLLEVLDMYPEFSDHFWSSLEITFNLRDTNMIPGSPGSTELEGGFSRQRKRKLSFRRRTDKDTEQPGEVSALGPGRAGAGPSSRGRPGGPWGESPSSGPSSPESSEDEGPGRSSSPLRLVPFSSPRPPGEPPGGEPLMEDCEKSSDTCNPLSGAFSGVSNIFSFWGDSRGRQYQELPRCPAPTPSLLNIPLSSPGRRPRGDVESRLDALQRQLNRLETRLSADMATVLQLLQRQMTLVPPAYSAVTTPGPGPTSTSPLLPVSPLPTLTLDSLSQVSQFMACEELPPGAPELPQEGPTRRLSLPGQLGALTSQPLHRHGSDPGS
row,Compound,"hERG current change (%, negative = inhibition) at 10uM [%]"
1,CCN(CC)c1nc2ccccc2c(N)c1-c1ccccc1.O=C(O)C(=O)O,-77
2,O=C(NCC1CCCO1)c1ccc([N+](=O)[O-])s1 (stereo not shown),25.4
3,CC(C)CCNC(=O)c1cc(S(=O)(=O)N2CCc3ccccc32)cn1C,10.2
4,CC(CCc1ccccc1)NC(=O)CN1CCN(Cc2ccccc2)C1=O (stereo not shown),-18.2
5,CCn1c(=O)cc(OCC(=O)N2CCN(c3cccc(C(F)(F)F)c3)CC2)c2ccccc21,-48.2
6,COc1ccccc1NC(=O)COC(=O)c1cc([N+](=O)[O-])ccc1N1CCCC1,-0.76
7,Cc1cc(C)c(C)c(S(=O)(=O)N2CCN(Cc3nc4ccccc4[nH]3)CC2)c1C,0.133
8,COc1cc(OC)c(C(=O)Nc2cccc(C(C)=O)c2)cc1OC,-9.08
9,CCCCCn1cnnc1SCC(=O)c1ccc2c(c1)OCO2,-27.9
10,CC1=NOC(=O)/C1=C\c1ccc(-c2cccc(Cl)c2)o1,10.4
11,CC(Sc1ncc(C(F)(F)F)cc1Cl)C(=O)NC(N)=O (stereo not shown),0.58
12,COCCn1c(-c2ccc(OC)cc2)cnc1SCC(=O)Nc1cccc2ccccc12,-21.8
13,CCOc1ccccc1CN1CCN(Cc2c[nH]c3ccccc23)CC1CCO (stereo not shown),-6.71
14,COc1cc(OC)cc(C(=O)NCCNC(=O)c2ccccn2)c1,14.3
15,Clc1ccc(Cn2ncc3c(N4CCCCC4)ncnc32)cc1,-14.4
16,CCN(CC)S(=O)(=O)c1cccc(-c2nnc(SCc3nnc(-c4ccccc4)o3)n2C)c1,-67.4
17,O=C(Nc1ccccc1Cl)N1CCN(C/C=C/c2ccccc2)CC1,-25.9
18,COc1ccc(/C=C(/NC(=O)c2ccco2)C(=O)NCCc2ccccc2)cc1,-52.6
19,O=C(Cc1ccccc1)N/N=C/c1ccc(-c2ccc([N+](=O)[O-])cc2)o1,4.21
20,COc1ccc(C(=O)NCc2ccccc2CN2CCCC2)cc1S(=O)(=O)Nc1ccc(C)cc1,-57.9
21,CCOC(=O)c1ccc(-c2c(-c3ccccc3OC)sc3cc4c(cc23)OCO4)cc1F,12.5
22,CC(NC(=O)CN1CCN(c2ccc(Cl)cc2)CC1)c1ccccc1 (stereo not shown),-42.7
23,Cc1ccc(C(=O)OCC(=O)c2ccc(CC(=O)N3CCOCC3)s2)cc1C,-31.2

row,Compound,"hERG current change (%, negative = inhibition) at 10uM [%]"
1,COc1ccc(-c2nc(CS(=O)CC(=O)NC3CCCC3)c(C)o2)cc1 (stereo not shown),-16.4
2,CCCCN1CCc2c(c3ccccc3n2Cc2ccccc2)C1,-72.9
3,CSCC[C@H](NC(=O)N1CCn2c1nc1ccccc12)C(=O)NCc1ccc(C)cc1,-13.3
4,CCOc1ccc(-n2cc(C(=O)N3CCN(C)CC3)c3cc(OC)c(OC)cc3c2=O)cc1,4.98
5,CCOCCn1c(CN2CCN(c3cccc(Cl)c3)CC2)nc2c1c(=O)n(C)c(=O)n2C,-55
6,C=CCNCCCOc1ccc(Cl)cc1Br.O=C(O)C(=O)O,-42.6
7,CCOC(=O)N1CCN(C(=O)C2CCN(c3nnc(-n4cccc4)s3)CC2)CC1,-57.1
8,O=C(CSc1nc2c(c(=O)n1-c1ccc(F)cc1)SCC2)NCC1CCCO1 (stereo not shown),-2.45
9,Cc1cc(=O)oc2cc(Oc3ccc([N+](=O)[O-])cc3[N+](=O)[O-])ccc12,-64.4
10,CSc1ccccc1C(=O)Nc1cc2c(cc1C(=O)O)OCCCO2,18.2
11,COc1ccc(NC(=O)c2nn(C)c(=O)c3ccccc23)cc1S(=O)(=O)Nc1ccccc1Cl,26
12,O=c1[nH]ccc2c(O)cccc12,20.1
13,Cc1csc(NC(=O)CSc2ccc(-c3ccc(F)cc3)nn2)n1,-26.8
14,C[C@H]1CN=C(Nc2ccccc2)N1CCc1ccc(F)cc1,-46.3
15,CCOc1ccc(NC(=S)NCCCN2CCN(C3CCCCC3)CC2)cc1,-47.2
16,CCCN(Cc1nnc(-c2ccccc2Cl)o1)C(=O)c1cc([N+](=O)[O-])cc([N+](=O)[O-])c1,-55.1
17,O=C(C1=C[C@@H](c2csc3ccccc23)C[C@@H](OCCCCO)O1)N1CCN(Cc2ccc3c(c2)OCO3)CC1,-11
18,Cc1cccc(N2CN(Cc3cccnc3)CNC2=S)c1,-3.28
19,COc1ccc2c(c1OC)C(=O)OC2c1c(O)n(C2CCCCC2)c(=O)[nH]c1=O (stereo not shown),-68.8
20,Cc1ccc2cc(CCNS(=O)(=O)c3ccc(F)cc3)c(=O)[nH]c2c1C,10.9
21,CCOc1ccc2c(c1)-c1c(ssc1=S)C(C)(C)N2C,-3.7
22,CCOC(=O)Nc1cccc(Nc2ccccc2)c1,-74.8
23,CCOc1ccc(OCCC(=O)OCC(=O)NCc2ccc(Cl)cc2)cc1,8.85

row,Compound,"hERG current change (%, negative = inhibition) at 10uM [%]"
1,C=CCn1c2ccccc2c2nnc(SCCN3CCCCC3)nc21,-46.4
2,COc1ccc(NS(=O)(=O)c2ccc(C)c(C(=O)N(C)CC(=O)Nc3cccc(OC)c3)c2)cc1,-9.42
3,Cc1cccc(CN2CCN(CC(=O)NCc3ccc(F)cc3)C2=O)c1,-13.6
4,CC(C)Cc1nc(N2CCN(C(=O)c3ccccc3)CC2)c(C#N)c2c1CCC2,-24.1
5,COCCCNC(=O)CCSc1ccc(Cl)cc1,-8.9
6,Cc1cccc(CCNC(=O)CCS(=O)(=O)c2cc3c(cc2Cl)NC(=O)CO3)c1,3.71
7,CCn1nc(C)cc1C(=O)N1CCCC(C(=O)c2ccccc2SC)C1 (stereo not shown),-1.16
8,O=C(NCCN1CCN(S(=O)(=O)c2ccc(F)cc2)CC1)C(=O)NCc1ccccc1,0.451
9,O=C(c1cc(=O)c2ccccc2o1)N1CCN(c2ccccc2)CC1,1.71
10,Cc1cc(C)c2cc(CN(CCCN(C)C)C(=S)NCc3ccccc3)c(=O)[nH]c2c1,-45.4
11,O=C(O)c1ccccc1C(=O)Nc1ccc(-n2nc(C(F)(F)F)cc2C(F)(F)F)cc1,12.8
12,O=C(N/N=C\c1ccc[nH]1)c1cncc(Br)c1,3.82
13,c1ccc(-c2cnc(CSc3ncnc4sccc34)o2)cc1,7.1
14,O=C(NC1CCCCCC1)c1ccc(CN2CCOCC2)cc1,11.3
15,COc1cc(OC)cc(C(=O)Nc2ccc3c(c2)CCCN3C(=O)c2cccs2)c1,-2.41
16,O=C1c2ccccc2C(=O)N1CCSc1nc2ccccc2c(=O)n1CCCN1CCOCC1,-15.1
17,COc1nnc(-c2ccc(C)c(S(=O)(=O)NCCO)c2)c2ccccc12,-14.6
18,COc1ccc(CCn2c(=N)c(C(=O)NCCN3CCOCC3)cc3c(=O)n4cccc(C)c4nc32)cc1OC,-97.8
19,Cc1csc(NC(=O)c2ccc(C)s2)n1,6.99
20,CCCC(=O)NC(=S)Nc1cccc(NC(=O)c2ccccc2Cl)c1,-3.15
21,CCOP(=O)(OCC)C(NC(=O)Nc1ccc(Cl)cc1)C(=O)N(CC)CC (stereo not shown),-13.4
22,CCOc1cccc(CN2CCN(c3cccc(C(F)(F)F)c3)CC2)c1O,-46.6
23,Cc1nnc(NC(=O)c2cc(S(=O)(=O)N3CCCCC3)ccc2Cl)s1,14.6

row,Compound,"hERG current change (%, negative = inhibition) at 10uM [%]"
1,CN1CCN(c2ccccc2NC(=O)c2ccc(-c3cccc([N+](=O)[O-])c3)o2)CC1,-51.8
2,C=CCN1C(=O)c2ccccc2C1(O)Cc1ccccc1 (stereo not shown),16.5
3,Cc1csc(NC(=O)CSc2ccc(-c3ccccn3)nn2)n1,-73.6
4,O=C(Nc1ccccc1)C(Cc1cccs1)c1nn[nH]n1 (stereo not shown),-0.965
5,Cc1nc2cc(NC(=O)CS(=O)(=O)c3ccc(F)cc3)ccc2s1,-55.8
6,COc1cccc(CNc2nc3nc(C)c(Cl)c(C)n3n2)c1,-57.9
7,CC(=O)c1cc(CN2C(=O)CCC2=O)cs1,5.27
8,S=C1NC[C@H](Cc2cccc3ccccc23)N1CC1CCCCC1,10.3
9,CN(C)c1ccc(C(CNS(=O)(=O)c2ccc([N+](=O)[O-])cc2)N2CCCC2)cc1 (stereo not shown),-47.2
10,CCOC(=O)Cc1csc(NC(=O)Cc2ccc([N+](=O)[O-])cc2)n1,-64.9
11,OCCCc1cn(-c2ccccc2)c2ccccc12,7.41
12,CC1CN(C)C(C)C/C1=N/Oc1ccccc1[N+](=O)[O-].Cl (stereo not shown),-26.5
13,CN(C)CCNc1nc2c(c(=O)[nH]c(=O)n2C)n1CC(O)COc1ccc(Cl)cc1 (stereo not shown),-20
14,CC1CCCCN1CCCNC(=O)C1CCN(c2nc3ccccc3o2)CC1 (stereo not shown),-1.61
15,O=C(c1cc(O)c(O)c([N+](=O)[O-])c1)c1ccccc1F,2.56
16,CCCN1CCC(Oc2cccc(C(=O)NCCc3ccccc3)c2)CC1,-66
17,CCCCn1c(N)c(Sc2ccc(C)cc2)c(=O)[nH]c1=O,2
18,Cc1cc(C(F)(F)F)nc(SCC(=O)NC2CCCCC2)n1,-10
19,Cn1c(=O)c2c(nc(N3CCOCC3)n2C)n(C)c1=O,-4.44
20,O=C(O)c1cccc(Nc2ncnc3ccc(Br)cc23)c1,-1.55
21,COC(=O)c1ccc(-c2nc(CN3CCC(C(=O)N4CCOCC4)CC3)c(C)o2)cc1,-7.65
22,COc1cnn(-c2ccc(Br)cc2)c(=O)c1SCc1ccccc1,-65.6
